# This is part of a sample that, as a whole, favours compounds with a hit. Of some 79,000 tested, about 15% had one in any assay. Values without a mark were called inactive. The source made the active and inactive calls. Cut-off read from the data, not from the text of the source: active = growth inhibition above about 70%; inactive = the rest.
# Assay: NCI Yeast Anticancer Drug Screen. Data for the mlh1 strain (AID 171);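 note: 0% = growth of vehicle-treated control cultures of the same strain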
# Conditions: S. cerevisiae mlh1 strain growth inhibition, active compounds read high
# Protocol: Growth inhibition of yeast strains with defined genetic alterations is measured as a screen for potential anti-cancer activity. Selected strains with alterations in DNA damage repair or cell cycle control were exposed to compounds and growth inhibition was measured relative to vehicle treated controls. The strain used in this assay is mlh1
Structure (SMILES),growth inhibition (at 1.2 µM) [%],growth inhibition (at 3.7 µM) [%],growth inhibition (at 11.0 µM) [%],growth inhibition (at 33.0 µM),growth inhibition (at 100.0 µM)
Nc1ccccc1CC(O)C(=O)O (stereo not given),2,4,29,92% (active),97% (active)
N#CSc1ccc(S(N)(=O)=O)cc1,-65,-44,-33,8%,64%
Cc1c(Cl)ccc2c1S(=O)(=O)c1cccc(Cl)c1-2,-3,2,-5,-8%,-2%
O=C1C(=O)c2ccccc2C=C1[N+](=O)[O-],1,1,3,22%,83% (active)
Cc1cc(S(=O)(=O)/N=C(/NN)NNc2cccc(C(F)(F)F)n2)c(S)cc1Cl,-3,-2,-4,-5%,19%
S=C(N/N=C(/c1ccccc1)c1ccccn1)N1CCCCCC1,-3,-2,4,1%,-1%
CC(C)(C)c1nc2c(o1)C(=O)c1ccccc1C2=O,-6,-3,25,81% (active),96% (active)
S=C(S)NN1CCOCC1,63,30,30,34%,72% (active)
